According to PubChem BioAssay (NCI):
This is part of a sample that, as a whole, favours compounds with a hit. Of some 83,000 tested, about 20% had one in any assay.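 Negative percent growth values reflect cell death: -40 means 40% of the cells present at the start died, and -100 means all died.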 A number with no mark means an inactive call. Calls of active or inactive are those of the source. Rule for the calls: active = growth percent below 10; inactive = the rest.

Assays:
Test in all cases: NCI-60 one-dose screen, 48 h (100 = growth as untreated, 0 = no growth, -100 = all killed)
NCI-H23 lung = conditions: 10 µM
HOP-92 NSCLC = conditions: 10 µM
MDA-MB-231 breast = conditions: 10 µM
RXF 393 renal = conditions: 10 µM
SNB-19 CNS = conditions: 10 µM
LOX IMVI melanoma = conditions: 10 µM
SK-MEL-28 melanoma = conditions: 10 µM
UO-31 renal = conditions: 10 µM
CAKI-1 renal = conditions: 10 µM
OVCAR-8 ovarian = conditions: 10 µM
HS 578T breast = conditions: 10 µM
T-47D breast = conditions: 10 µM
SW-620 colon = conditions: 10 µM
MDA-MB-468 breast = conditions: 10 µM unless noted
K-562 leukemia = conditions: 10 µM
MOLT-4 leukemia = conditions: 10 µM
SR leukemia = conditions: 10 µM
SK-OV-3 ovarian = conditions: 10 µM
M14 melanoma = conditions: 10 µM
HCT-15 colon = conditions: 10 µM

Q: `CC1=C(C=O)C2=C(C)C3(CC3)[C@@](C)(O)C(=O)C2=C1` was tested. Which growth (NCI-H23 lung) did it give?
A: 10.3%

Q: And the growth (HOP-92 NSCLC)?
A: 18.5%

Q: And the growth (MDA-MB-231 breast)?
A: -43.4% (active)

Q: And the growth (RXF 393 renal)?
A: -68.8% (active)

Q: And the growth (SNB-19 CNS)?
A: 54.5%

Q: What about the growth (LOX IMVI melanoma) of the same compound?
A: -76.1% (active)

Q: What about the growth (SK-MEL-28 melanoma) of the same compound?
A: 23.3%

Q: And the growth (UO-31 renal)?
A: 11.2%

Q: What about the growth (CAKI-1 renal) of the same compound?
A: 31.7%

Q: And the growth (OVCAR-8 ovarian)?
A: -25.3% (active)

Q: And the growth (HS 578T breast)?
A: 36.3%

Q: And the growth (T-47D breast)?
A: 13.5%

Q: What about the growth (SW-620 colon) of the same compound?
A: -15.8% (active)

Q: And the growth (MDA-MB-468 breast)?
A: -33.8% (active)

Q: Which results are given for `CC(=O)Oc1ccccc1C(=O)[Se]C(=NC(C)C)NC(C)C`?
A: growth (HOP-92 NSCLC): -49.2% (active); growth (K-562 leukemia): -29.6% (active); growth (MDA-MB-231 breast): -50.5% (active); growth (RXF 393 renal): -98.3% (active); growth (LOX IMVI melanoma): -80% (active); growth (SK-MEL-28 melanoma): -85.5% (active); growth (CAKI-1 renal): -98.5% (active); growth (MOLT-4 leukemia): -15.4% (active); growth (SR leukemia): -27.5% (active); growth (OVCAR-8 ovarian): -86.3% (active); growth (SK-OV-3 ovarian): -95.6% (active); growth (HS 578T breast): -15.6% (active); growth (T-47D breast): -45.6% (active); growth (SW-620 colon): -72.4% (active); growth (MDA-MB-468 breast): -64.4% (active)

Q: `CC1=C2C(=C[C@@](C)(COP(=O)(Oc3ccccc3)Oc3ccccc3)[C@@H]2O)C(=O)[C@@](C)(O)C12CC2` was tested. Which growth (NCI-H23 lung) did it give?
A: -84.6% (active)

Q: And the growth (HOP-92 NSCLC)?
A: -44.8% (active)

Q: And the growth (MDA-MB-231 breast)?
A: -79.2% (active)

Q: What about the growth (RXF 393 renal) of the same compound?
A: -95.6% (active)

Q: What about the growth (M14 melanoma) of the same compound?
A: -22.9% (active)

Q: And the growth (LOX IMVI melanoma)?
A: -76.3% (active)

Q: And the growth (SK-MEL-28 melanoma)?
A: -88.1% (active)

Q: What about the growth (UO-31 renal) of the same compound?
A: -68.6% (active)

Q: And the growth (CAKI-1 renal)?
A: -19.5% (active)

Q: What about the growth (OVCAR-8 ovarian) of the same compound?
A: -68.5% (active)

Q: What about the growth (HS 578T breast) of the same compound?
A: -25.2% (active)

Q: And the growth (T-47D breast)?
A: -47.8% (active)

Q: And the growth (SW-620 colon)?
A: 29.8%

Q: And the growth (MDA-MB-468 breast)?
A: -89.8% (active)

Q: For `O=C(/C=C/c1ccc(F)cc1)c1nc2ccccc2n1Cc1ccc(Br)cc1`, which growth (NCI-H23 lung) is on record?
A: -75.4% (active)

Q: And the growth (HOP-92 NSCLC)?
A: -51.5% (active)

Q: What about the growth (K-562 leukemia) of the same compound?
A: -12.7% (active)

Q: What about the growth (RXF 393 renal) of the same compound?
A: -91.1% (active)

Q: What about the growth (M14 melanoma) of the same compound?
A: -57.7% (active)

Q: What about the growth (SK-MEL-28 melanoma) of the same compound?
A: -58.4% (active)

Q: And the growth (MOLT-4 leukemia)?
A: -13.4% (active)

Q: And the growth (SR leukemia)?
A: -19.5% (active)

Q: What about the growth (SK-OV-3 ovarian) of the same compound?
A: 30.2%

Q: What about the growth (MDA-MB-468 breast) of the same compound?
A: -90.8% (active)

Q: With `C#CC[Se]C(=O)c1ccc(C(=O)[Se]CC#C)s1` as the compound, how does the growth (HOP-92 NSCLC) read?
A: 157%

Q: What about the growth (K-562 leukemia) of the same compound?
A: 89.6%

Q: What about the growth (MDA-MB-231 breast) of the same compound?
A: 95%

Q: And the growth (RXF 393 renal)?
A: 101%

Q: What about the growth (M14 melanoma) of the same compound?
A: 73.7%

Q: And the growth (LOX IMVI melanoma)?
A: 93.1%

Q: What about the growth (SK-MEL-28 melanoma) of the same compound?
A: 104%

Q: And the growth (CAKI-1 renal)?
A: 106%

Q: What about the growth (MOLT-4 leukemia) of the same compound?
A: 101%

Q: What about the growth (SR leukemia) of the same compound?
A: 26.8%

Q: What about the growth (OVCAR-8 ovarian) of the same compound?
A: 75.6%

Q: What about the growth (SK-OV-3 ovarian) of the same compound?
A: 110%

Q: And the growth (HS 578T breast)?
A: 92.4%

Q: What about the growth (T-47D breast) of the same compound?
A: 88.8%

Q: And the growth (SW-620 colon)?
A: 98.2%

Q: And the growth (MDA-MB-468 breast)?
A: 64.5%

Q: Which growth (HOP-92 NSCLC) does the source give for `O=C(NC([Se])=NC1CCCCC1)c1ccc2c(c1)OCO2` here?
A: 118%

Q: What about the growth (K-562 leukemia) of the same compound?
A: 74.3%

Q: And the growth (MDA-MB-231 breast)?
A: 68.5%

Q: And the growth (RXF 393 renal)?
A: 65.9%

Q: And the growth (M14 melanoma)?
A: 60.2%

Q: And the growth (SNB-19 CNS)?
A: 33.3%

Q: And the growth (LOX IMVI melanoma)?
A: 81.6%

Q: What about the growth (UO-31 renal) of the same compound?
A: 38.5%

Q: What about the growth (MOLT-4 leukemia) of the same compound?
A: 55.6%

Q: And the growth (SR leukemia)?
A: 60.3%

Q: And the growth (OVCAR-8 ovarian)?
A: 37.7%

Q: What about the growth (HS 578T breast) of the same compound?
A: 60.8%

Q: And the growth (SW-620 colon)?
A: 41.2%

Q: And the growth (MDA-MB-468 breast)?
A: 77.1%

Q: What does the source list for `C=CC[Se]C(=O)c1cncc(C(=O)[Se]CC=C)c1`?
A: growth (NCI-H23 lung): -74.7% (active); growth (HOP-92 NSCLC): -18% (active); growth (K-562 leukemia): -15.7% (active); growth (RXF 393 renal): -91.9% (active); growth (HCT-15 colon): -37.4% (active); growth (MOLT-4 leukemia): -22.9% (active); growth (SR leukemia): -13.3% (active); growth (MDA-MB-468 breast): -85.2% (active)

Q: For `COc1ccc2cc([C@H](C)C(=O)[Se]CCC#N)ccc2c1`, which growth (HOP-92 NSCLC) is on record?
A: -82.1% (active)

Q: What about the growth (K-562 leukemia) of the same compound?
A: 4.12% (active)

Q: What about the growth (MDA-MB-231 breast) of the same compound?
A: -59.9% (active)

Q: What about the growth (RXF 393 renal) of the same compound?
A: -82.3% (active)

Q: What about the growth (LOX IMVI melanoma) of the same compound?
A: -66.6% (active)

Q: And the growth (SK-MEL-28 melanoma)?
A: -37.9% (active)

Q: And the growth (UO-31 renal)?
A: -71.2% (active)

Q: What about the growth (MOLT-4 leukemia) of the same compound?
A: 5.75% (active)

Q: And the growth (SR leukemia)?
A: 0.13% (active)

Q: And the growth (OVCAR-8 ovarian)?
A: -82.9% (active)

Q: What about the growth (HS 578T breast) of the same compound?
A: -10.2% (active)

Q: What about the growth (SW-620 colon) of the same compound?
A: -22.9% (active)

Q: What about the growth (MDA-MB-468 breast) of the same compound?
A: -56.6% (active)

Q: How did the growth (HOP-92 NSCLC) turn out when `C=CC[Se]C(=O)c1ccc(C(=O)[Se]CC=C)s1` was run?
A: -29.9% (active)

Q: And the growth (K-562 leukemia)?
A: -23.1% (active)

Q: And the growth (MDA-MB-231 breast)?
A: -36.4% (active)

Q: What about the growth (RXF 393 renal) of the same compound?
A: -93.6% (active)

Q: What about the growth (HCT-15 colon) of the same compound?
A: -42.5% (active)

Q: What about the growth (LOX IMVI melanoma) of the same compound?
A: -75.6% (active)

Q: And the growth (SK-MEL-28 melanoma)?
A: -70.8% (active)

Q: What about the growth (UO-31 renal) of the same compound?
A: -98.1% (active)

Q: What about the growth (CAKI-1 renal) of the same compound?
A: -83.9% (active)

Q: And the growth (MOLT-4 leukemia)?
A: -13.9% (active)

Q: What about the growth (SR leukemia) of the same compound?
A: -30% (active)

Q: What about the growth (HS 578T breast) of the same compound?
A: -22.1% (active)

Q: And the growth (SW-620 colon)?
A: -77.4% (active)

Q: What about the growth (MDA-MB-468 breast) of the same compound?
A: -60.6% (active)

Q: With `COc1cc(OC)c(/C=C/C(=O)c2nc3ccccc3n2Cc2ccc(F)cc2)c(OC)c1` as the compound, how does the growth (NCI-H23 lung) read?
A: 89%

Q: What about the growth (HOP-92 NSCLC) of the same compound?
A: 50.2%

Q: And the growth (K-562 leukemia)?
A: 81.9%

Q: And the growth (RXF 393 renal)?
A: 33.7%

Q: What about the growth (SNB-19 CNS) of the same compound?
A: 51.5%

Q: And the growth (SK-MEL-28 melanoma)?
A: 92.8%

Q: What about the growth (MOLT-4 leukemia) of the same compound?
A: 44.7%

Q: And the growth (SR leukemia)?
A: 74.3%

Q: What about the growth (OVCAR-8 ovarian) of the same compound?
A: 79.7%

Q: What about the growth (SK-OV-3 ovarian) of the same compound?
A: 88.2%

Q: And the growth (MDA-MB-468 breast)?
A: 80.1%

Q: Which results are given for `COC(=O)C[C@](O)(CCC(C)C)C(=O)O[C@@H]1C(OC)=C[C@]23CCCN2CCc2cc4c(cc2[C@H]13)OCO4`?
A: growth (NCI-H23 lung): -68% (active); growth (HOP-92 NSCLC): -19.4% (active); growth (K-562 leukemia): 1.57% (active); growth (RXF 393 renal): -89.6% (active); growth (M14 melanoma): -89% (active); growth (LOX IMVI melanoma): -82.6% (active); growth (SK-MEL-28 melanoma): -68.8% (active); growth (MOLT-4 leukemia): -7.96% (active); growth (OVCAR-8 ovarian): -62.9% (active); growth (HS 578T breast): -22.2% (active); growth (SW-620 colon): -7.29% (active); growth (MDA-MB-468 breast): -83.8% (active)
